# Reference: the supplement of paper PMC11732987, “Enantioselective OTUD7B fragment discovery through chemoproteomics screening and high-throughput optimisation” (Communications Chemistry, 2025)
# Values without a mark were called inactive.
# Experiments:
# Assay in all cases: log2 ratio of Biotin-Ahx-Ub-VS probe labelling (fragment/DMSO); higher = less target engagement (more negative = stronger competition), active = hit call of the paper (q ≤ 0.05, log2 ratio ≤ -1)
# Settings in all cases: compound concentration: 200 uM; treatment time: 3 h
# UniProt O00507 = target: UniProt O00507
# How it was run: (§1)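 HEK293T lysate (495 µg per sample, in Tris/CHAPS/IGEPAL buffer with protease inhibitors) was exposed in triplicate for 3 h to fragment at 200 µM or to vehicle, then to Biotin-Ahx-Ub-VS at 0.5 µM final for 1 h. Labelled DUBs were enriched on NeutrAvidin, digested with LysC and trypsin, and analysed by diaPASEF LC-MS/MS. Spectronaut label-free quantities were normalised to the global median, and values are average log2 ratios of fragment over vehicle from an unpaired t-test. Only proteins with ≥2 unique peptides were used.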
# UniProt P51784 = target: UniProt P51784
# How it was run: as §1
# UniProt Q5T2D3 = target: T1, UniProt Q5T2D3
# T1 sequence (whole entry): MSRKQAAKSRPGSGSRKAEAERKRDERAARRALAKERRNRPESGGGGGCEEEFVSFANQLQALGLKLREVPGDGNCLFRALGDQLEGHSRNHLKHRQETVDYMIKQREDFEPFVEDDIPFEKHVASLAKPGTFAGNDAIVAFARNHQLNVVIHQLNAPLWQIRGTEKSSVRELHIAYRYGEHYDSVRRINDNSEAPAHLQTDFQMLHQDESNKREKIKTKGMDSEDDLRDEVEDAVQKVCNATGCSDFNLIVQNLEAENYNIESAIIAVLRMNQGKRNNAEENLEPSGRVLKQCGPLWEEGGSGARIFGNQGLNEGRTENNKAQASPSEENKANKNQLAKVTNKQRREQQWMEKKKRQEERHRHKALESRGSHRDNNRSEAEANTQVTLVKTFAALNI
# How it was run: as §1
# UniProt Q8TE49 = target: T2, UniProt Q8TE49
# T2 sequence (whole entry): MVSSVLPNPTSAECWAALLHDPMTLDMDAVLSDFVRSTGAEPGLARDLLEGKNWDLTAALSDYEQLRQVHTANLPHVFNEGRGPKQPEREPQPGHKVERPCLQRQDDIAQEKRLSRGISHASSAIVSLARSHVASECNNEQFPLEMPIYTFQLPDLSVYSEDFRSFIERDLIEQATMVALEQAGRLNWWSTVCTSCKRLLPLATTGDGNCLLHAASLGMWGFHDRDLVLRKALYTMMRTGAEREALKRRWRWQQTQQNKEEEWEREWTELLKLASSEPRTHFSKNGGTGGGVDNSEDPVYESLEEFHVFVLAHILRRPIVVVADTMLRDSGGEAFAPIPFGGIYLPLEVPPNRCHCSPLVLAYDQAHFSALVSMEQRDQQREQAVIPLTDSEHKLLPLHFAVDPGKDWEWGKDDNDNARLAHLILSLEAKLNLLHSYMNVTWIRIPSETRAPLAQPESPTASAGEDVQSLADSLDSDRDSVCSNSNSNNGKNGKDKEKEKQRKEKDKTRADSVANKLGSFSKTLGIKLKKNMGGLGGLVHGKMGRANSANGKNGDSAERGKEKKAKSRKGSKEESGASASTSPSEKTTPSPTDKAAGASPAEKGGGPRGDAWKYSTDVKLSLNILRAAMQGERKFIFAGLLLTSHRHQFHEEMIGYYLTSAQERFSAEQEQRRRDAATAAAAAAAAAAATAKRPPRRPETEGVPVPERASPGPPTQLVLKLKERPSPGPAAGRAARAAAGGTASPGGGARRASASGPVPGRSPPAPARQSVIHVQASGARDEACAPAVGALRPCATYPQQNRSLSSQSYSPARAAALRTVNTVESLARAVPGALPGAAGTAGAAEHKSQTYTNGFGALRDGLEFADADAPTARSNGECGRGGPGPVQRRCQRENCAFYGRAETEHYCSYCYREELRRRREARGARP
# How it was run: as §1
# UniProt Q9P2H5 = target: T3, UniProt Q9P2H5
# T3 sequence (whole entry): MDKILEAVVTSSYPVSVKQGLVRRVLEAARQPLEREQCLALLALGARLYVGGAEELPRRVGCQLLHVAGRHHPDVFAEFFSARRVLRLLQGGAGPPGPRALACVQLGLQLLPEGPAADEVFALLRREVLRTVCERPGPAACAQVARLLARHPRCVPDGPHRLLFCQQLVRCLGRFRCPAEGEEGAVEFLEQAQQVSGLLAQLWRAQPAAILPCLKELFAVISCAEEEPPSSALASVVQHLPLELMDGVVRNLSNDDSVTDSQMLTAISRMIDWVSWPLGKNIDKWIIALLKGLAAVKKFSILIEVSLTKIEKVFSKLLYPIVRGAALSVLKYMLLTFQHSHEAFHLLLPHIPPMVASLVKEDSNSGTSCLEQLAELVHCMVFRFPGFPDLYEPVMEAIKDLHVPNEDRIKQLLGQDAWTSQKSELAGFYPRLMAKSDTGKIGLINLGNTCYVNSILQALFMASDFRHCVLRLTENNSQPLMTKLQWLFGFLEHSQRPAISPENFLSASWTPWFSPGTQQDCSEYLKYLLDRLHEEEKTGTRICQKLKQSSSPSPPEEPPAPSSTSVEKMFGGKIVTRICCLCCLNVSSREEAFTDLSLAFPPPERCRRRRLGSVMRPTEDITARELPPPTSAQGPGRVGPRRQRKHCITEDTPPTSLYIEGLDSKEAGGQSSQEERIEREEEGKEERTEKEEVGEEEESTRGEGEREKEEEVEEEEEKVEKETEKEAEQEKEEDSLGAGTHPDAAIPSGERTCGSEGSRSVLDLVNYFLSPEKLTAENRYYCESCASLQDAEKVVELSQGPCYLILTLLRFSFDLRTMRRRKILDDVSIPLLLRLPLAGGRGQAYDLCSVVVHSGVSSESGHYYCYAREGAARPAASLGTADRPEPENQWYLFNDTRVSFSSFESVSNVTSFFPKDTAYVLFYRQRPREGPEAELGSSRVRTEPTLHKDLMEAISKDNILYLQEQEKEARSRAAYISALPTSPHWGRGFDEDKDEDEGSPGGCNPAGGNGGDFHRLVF
# How it was run: as §1
# UniProt Q9UGI0 = target: T4, UniProt Q9UGI0
# T4 sequence (whole entry): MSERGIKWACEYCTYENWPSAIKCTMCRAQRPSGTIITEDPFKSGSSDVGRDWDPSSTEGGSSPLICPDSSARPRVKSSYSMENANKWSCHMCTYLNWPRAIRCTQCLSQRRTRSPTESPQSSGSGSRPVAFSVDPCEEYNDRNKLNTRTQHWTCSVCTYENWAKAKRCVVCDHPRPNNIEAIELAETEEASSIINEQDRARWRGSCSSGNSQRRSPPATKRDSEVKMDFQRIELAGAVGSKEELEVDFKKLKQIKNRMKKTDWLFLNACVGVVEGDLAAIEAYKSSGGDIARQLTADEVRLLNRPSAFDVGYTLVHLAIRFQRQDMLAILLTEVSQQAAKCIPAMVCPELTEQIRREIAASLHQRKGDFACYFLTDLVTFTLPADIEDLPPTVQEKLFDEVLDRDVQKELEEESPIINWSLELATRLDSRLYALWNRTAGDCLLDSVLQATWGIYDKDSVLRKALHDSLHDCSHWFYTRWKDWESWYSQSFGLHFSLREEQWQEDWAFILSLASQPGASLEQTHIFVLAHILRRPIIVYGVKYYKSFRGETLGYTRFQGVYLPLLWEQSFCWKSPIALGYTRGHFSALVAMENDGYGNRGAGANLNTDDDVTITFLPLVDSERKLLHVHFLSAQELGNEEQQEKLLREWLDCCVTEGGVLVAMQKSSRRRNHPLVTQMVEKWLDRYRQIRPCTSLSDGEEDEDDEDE
# How it was run: as §1
# YOD1 = target: T5, YOD1 (UniProt Q5VVQ6)
# T5 sequence (whole entry): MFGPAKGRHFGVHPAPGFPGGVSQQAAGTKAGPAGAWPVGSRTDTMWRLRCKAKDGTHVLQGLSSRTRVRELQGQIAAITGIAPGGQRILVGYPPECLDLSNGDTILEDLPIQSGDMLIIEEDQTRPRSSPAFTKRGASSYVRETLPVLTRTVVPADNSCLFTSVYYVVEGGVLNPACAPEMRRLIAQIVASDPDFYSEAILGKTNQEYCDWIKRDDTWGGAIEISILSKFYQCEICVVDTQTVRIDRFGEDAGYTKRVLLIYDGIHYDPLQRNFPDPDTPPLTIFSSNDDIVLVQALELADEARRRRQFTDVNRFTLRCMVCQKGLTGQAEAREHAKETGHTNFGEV
# How it was run: as §1
# Sequence of UniProt O00507 (O00507 whole entry, the tested form may be a part): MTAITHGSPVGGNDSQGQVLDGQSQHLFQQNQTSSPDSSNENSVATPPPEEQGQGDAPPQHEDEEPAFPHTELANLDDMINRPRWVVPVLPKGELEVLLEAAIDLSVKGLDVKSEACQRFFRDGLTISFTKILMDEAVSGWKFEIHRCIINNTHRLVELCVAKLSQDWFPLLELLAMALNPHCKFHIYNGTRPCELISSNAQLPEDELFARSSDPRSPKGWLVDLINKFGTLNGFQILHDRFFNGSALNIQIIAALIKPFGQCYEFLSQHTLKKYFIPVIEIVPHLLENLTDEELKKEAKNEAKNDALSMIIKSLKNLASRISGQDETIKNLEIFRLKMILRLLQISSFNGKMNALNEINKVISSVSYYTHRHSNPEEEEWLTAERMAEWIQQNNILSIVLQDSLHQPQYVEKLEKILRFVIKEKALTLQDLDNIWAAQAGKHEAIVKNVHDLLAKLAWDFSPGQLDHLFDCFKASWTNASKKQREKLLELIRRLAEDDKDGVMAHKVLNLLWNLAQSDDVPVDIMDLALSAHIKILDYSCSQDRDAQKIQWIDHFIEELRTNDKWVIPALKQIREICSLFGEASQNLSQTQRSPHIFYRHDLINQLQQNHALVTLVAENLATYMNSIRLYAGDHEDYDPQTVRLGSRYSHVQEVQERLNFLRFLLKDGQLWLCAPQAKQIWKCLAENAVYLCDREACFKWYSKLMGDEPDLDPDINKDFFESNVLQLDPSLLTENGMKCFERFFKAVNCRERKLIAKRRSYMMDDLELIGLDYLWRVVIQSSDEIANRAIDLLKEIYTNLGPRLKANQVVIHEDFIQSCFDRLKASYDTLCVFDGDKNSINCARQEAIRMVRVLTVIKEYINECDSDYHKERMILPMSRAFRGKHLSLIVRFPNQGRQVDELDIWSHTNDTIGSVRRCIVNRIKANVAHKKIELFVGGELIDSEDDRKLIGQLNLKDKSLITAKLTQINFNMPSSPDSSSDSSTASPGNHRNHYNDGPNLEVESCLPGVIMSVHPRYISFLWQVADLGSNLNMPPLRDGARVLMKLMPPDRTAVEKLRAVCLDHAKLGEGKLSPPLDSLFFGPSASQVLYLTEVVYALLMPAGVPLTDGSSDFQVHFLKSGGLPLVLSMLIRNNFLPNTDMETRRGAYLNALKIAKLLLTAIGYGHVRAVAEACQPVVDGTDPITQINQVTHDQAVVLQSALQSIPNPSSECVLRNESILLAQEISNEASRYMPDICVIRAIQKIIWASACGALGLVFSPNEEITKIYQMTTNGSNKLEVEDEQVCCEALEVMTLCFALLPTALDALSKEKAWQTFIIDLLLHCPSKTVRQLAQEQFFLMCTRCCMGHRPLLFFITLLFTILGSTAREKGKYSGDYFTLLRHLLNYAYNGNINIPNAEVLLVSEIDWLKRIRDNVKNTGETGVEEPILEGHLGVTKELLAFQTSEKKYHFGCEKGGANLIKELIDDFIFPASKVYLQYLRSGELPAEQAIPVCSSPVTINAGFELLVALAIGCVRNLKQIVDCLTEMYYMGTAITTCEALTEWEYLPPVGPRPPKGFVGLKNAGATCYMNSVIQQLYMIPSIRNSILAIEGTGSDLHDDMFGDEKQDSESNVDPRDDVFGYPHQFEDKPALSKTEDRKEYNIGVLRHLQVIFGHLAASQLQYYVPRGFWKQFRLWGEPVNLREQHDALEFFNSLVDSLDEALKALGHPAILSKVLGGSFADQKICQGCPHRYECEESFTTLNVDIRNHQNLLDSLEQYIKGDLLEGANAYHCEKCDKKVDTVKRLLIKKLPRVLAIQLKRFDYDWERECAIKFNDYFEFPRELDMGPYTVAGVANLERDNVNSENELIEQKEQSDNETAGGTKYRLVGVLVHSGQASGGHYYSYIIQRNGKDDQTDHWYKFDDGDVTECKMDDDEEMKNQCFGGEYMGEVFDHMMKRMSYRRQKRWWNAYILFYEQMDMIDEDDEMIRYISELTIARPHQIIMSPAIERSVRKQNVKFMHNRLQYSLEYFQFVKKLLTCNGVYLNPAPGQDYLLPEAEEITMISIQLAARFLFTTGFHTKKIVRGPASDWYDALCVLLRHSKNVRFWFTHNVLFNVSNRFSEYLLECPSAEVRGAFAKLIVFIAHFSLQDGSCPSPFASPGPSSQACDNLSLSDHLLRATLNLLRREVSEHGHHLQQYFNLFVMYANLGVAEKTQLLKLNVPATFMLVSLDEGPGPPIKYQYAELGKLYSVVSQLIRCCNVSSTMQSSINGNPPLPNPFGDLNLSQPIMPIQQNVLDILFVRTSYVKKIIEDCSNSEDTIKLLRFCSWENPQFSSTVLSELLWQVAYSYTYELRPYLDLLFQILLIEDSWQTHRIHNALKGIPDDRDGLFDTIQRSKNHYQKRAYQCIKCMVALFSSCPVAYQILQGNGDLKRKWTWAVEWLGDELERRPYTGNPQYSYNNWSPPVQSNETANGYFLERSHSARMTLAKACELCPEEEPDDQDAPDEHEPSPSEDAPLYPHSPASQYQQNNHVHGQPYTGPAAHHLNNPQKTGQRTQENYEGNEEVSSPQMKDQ
# Sequence of UniProt P51784 (P51784 whole entry): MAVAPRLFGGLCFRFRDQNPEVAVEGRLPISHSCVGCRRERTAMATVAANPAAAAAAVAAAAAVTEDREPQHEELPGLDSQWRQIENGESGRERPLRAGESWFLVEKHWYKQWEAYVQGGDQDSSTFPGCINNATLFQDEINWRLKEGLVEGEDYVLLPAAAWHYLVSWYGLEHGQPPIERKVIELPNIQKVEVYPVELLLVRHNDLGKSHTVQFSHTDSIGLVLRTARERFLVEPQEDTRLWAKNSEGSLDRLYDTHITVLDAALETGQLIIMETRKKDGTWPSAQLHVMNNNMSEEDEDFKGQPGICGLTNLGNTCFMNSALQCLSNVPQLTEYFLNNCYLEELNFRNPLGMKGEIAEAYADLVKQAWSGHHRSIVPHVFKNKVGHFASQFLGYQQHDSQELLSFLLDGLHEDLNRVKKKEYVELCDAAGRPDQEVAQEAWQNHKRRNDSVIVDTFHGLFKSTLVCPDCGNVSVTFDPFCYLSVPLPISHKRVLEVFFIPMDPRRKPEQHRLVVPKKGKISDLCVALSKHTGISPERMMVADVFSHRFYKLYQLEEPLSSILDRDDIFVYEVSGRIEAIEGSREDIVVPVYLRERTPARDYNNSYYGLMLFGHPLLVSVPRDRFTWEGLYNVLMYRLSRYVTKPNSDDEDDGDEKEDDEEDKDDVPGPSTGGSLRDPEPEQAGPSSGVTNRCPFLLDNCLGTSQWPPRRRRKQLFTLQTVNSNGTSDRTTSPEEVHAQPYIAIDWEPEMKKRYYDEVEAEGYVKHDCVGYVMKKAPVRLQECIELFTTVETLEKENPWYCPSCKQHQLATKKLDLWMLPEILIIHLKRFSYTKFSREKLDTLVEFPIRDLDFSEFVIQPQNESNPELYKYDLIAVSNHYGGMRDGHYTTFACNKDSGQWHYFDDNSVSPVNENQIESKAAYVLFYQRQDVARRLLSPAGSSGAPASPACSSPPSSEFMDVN
SMILES,log2 ratio of Biotin-Ahx-Ub-VS probe labelling (UniProt O00507),log2 ratio of Biotin-Ahx-Ub-VS probe labelling (UniProt P51784),log2 ratio of Biotin-Ahx-Ub-VS probe labelling (UniProt Q5T2D3),log2 ratio of Biotin-Ahx-Ub-VS probe labelling (UniProt Q8TE49),log2 ratio of Biotin-Ahx-Ub-VS probe labelling (UniProt Q9P2H5),log2 ratio of Biotin-Ahx-Ub-VS probe labelling (UniProt Q9UGI0),log2 ratio of Biotin-Ahx-Ub-VS probe labelling (YOD1)
O=C(CCl)NCc1noc(C2CC2)n1,-0.504,0.0106,-0.464,-0.385,-0.13,-0.133,-0.415
COc1cccc(CN(C)C(=O)CCl)c1,-0.462,-0.179,-0.0411,-0.149,0.258,-1.23 (active),0.0172
Cc1ccc(CNC(=O)CCl)nc1C.Cl,-0.661,0.353,-0.0639,-0.343,0.102,-0.161,-0.259
Cc1ccc(CC(NC(=O)CCl)c2ccccn2)cc1.Cl (stereo not drawn),-0.0403,0.188,0.254,0.237,-0.00516,-0.0851,0.248
CNC(=O)C1CCN(C(=O)CCl)CC1,-0.581,0.091,0.0899,-0.129,0.179,0.0343,-0.239
O=C(CCl)NC(Cn1ccccc1=O)c1ccccc1 (stereo not drawn),0.0241,0.0376,0.0727,-0.0581,0.148,-0.146,0.00589
Cc1c(NC(=O)CCl)c(=O)n(-c2ccccc2)n1C,0.221,-0.106,-0.105,-0.377,-0.286,0.0727,-0.128
O=C(CCl)N(C1CCCC1)C1CCS(=O)(=O)C1 (stereo not drawn),0.335,-0.112,-0.128,-0.372,-0.386,-0.121,0.15
O=C(CCl)NC1CCN(C(=O)C2CCCCC2)CC1,-0.257,0.122,0.0478,-0.283,0.125,-0.0541,-0.0714
C[C@H]1CN(C(=O)CCl)CCN1C(=O)c1cnn(C)c1.Cl,0.326,0.00812,-0.292,-0.57,-0.408,0.189,0.0183
O=C(CCl)N1CCOC2(CCC2)CC1,-0.268,-0.147,-0.0132,-0.472,-0.184,-1.19 (active),-0.0502
CCN(C(=O)CCl)C1CCCCC1,0.476,0.0309,-0.00741,-0.32,-0.0524,0.069,0.333
Cc1cccc(NC(=O)[C@@H]2CCCN2C(=O)CCl)n1,-0.299,-0.00908,-0.366,-0.721,-0.312,-0.3,-0.432
CN1C(=O)c2ccc(NC(=O)CCl)cc2C1=O,-0.092,-0.0657,-0.265,-1.43 (active),-0.23,-0.559,-0.0267
O=C(CCl)NCc1cccc(N2CCCC2=O)c1,-0.0239,0.0359,0.0544,-0.351,0.0802,-0.491,0.144
Cl.O=C(CCl)N1CCCC(c2ncc[nH]2)C1 (stereo not drawn),0.0496,0.000136,-0.124,-0.0422,0.113,-0.517,-0.0255
O=C(CCl)N[C@H]1CC[C@@H](CO)CC1,-0.725,-0.788,-0.746,-1.32 (active),-0.775,-0.944,-0.784
COCC[C@@H](NC(=O)CCl)c1ccccc1,-0.0256,0.0932,-0.0591,-0.208,-0.159,-0.681,0.231
COc1ccc(-c2csc(NC(=O)CCl)n2)cc1,-0.576,-0.0937,-0.257,-0.479,-0.528,-2.09 (active),-0.00199
